In PMC7862700, “An all-to-all approach to the identification of sequence-specific readers for epigenetic DNA modifications on cytosine”:

Tests used:
Test in all cases: DAPPL (digital affinity profiling via proximity ligation, sequencing); 10 mM Tris-HCl pH 7.5, 50 mM NaCl, 1 mM DTT, 4% glycerol, room temperature, 30 min; GST-TFs on glutathione beads, 16-mer random dsDNA library, 0.1% formaldehyde crosslink after washing; high values mean tight binding
Conditions in all cases: protein: recombinant; tags: N-terminal GST; dsDNA, one strand shown
[1] = target: T1, FLI1 (Homo sapiens, UniProt Q01543 1-452)
T1 sequence: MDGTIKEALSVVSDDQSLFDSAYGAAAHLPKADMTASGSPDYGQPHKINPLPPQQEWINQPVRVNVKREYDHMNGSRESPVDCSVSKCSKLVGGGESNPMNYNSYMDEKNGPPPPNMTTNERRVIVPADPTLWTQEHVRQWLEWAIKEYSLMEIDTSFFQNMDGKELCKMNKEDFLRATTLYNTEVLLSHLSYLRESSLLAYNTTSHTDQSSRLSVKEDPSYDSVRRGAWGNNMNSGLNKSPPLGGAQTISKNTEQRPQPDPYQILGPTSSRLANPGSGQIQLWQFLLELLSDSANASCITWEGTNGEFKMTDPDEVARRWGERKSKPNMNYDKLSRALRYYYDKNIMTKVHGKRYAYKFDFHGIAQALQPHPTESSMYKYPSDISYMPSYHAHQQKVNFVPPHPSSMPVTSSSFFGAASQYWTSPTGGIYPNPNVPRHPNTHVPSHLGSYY
Procedure, shortened: (§1)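 Yeast served to express human transcription factors as GST fusions, which were then captured on glutathione beads and labelled with DNA barcodes. Pooled with a tag-only sample, they were incubated with 200 nmole of a 16-mer random double-stranded DNA library for 30 min at room temperature in Tris/NaCl/DTT/glycerol buffer, washed, crosslinked with 0.1% formaldehyde, ligated by proximity, amplified by PCR and sequenced. Dividing each hexamer's read frequency for a factor by its frequency for the tag-only sample gives the binding signal.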

[2] = target: ELF1 (Homo sapiens, UniProt P32519 1-619)
Chain of ELF1 (P32519 whole entry): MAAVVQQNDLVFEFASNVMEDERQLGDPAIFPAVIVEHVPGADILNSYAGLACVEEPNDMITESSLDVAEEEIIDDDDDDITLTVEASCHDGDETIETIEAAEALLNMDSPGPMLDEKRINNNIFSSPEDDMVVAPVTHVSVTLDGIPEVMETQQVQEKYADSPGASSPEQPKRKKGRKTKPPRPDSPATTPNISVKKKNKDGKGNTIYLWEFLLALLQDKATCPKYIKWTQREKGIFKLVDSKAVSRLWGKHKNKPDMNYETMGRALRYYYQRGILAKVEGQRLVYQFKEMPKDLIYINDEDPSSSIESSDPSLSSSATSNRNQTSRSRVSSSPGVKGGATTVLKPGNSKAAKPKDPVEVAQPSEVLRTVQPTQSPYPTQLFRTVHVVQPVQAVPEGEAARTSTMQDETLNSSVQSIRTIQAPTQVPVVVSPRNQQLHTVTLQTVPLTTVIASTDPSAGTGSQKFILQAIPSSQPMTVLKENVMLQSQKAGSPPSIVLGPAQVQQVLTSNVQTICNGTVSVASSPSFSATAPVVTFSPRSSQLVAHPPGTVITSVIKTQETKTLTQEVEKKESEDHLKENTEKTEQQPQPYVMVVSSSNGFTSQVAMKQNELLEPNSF
Procedure, shortened: as §1

[3] = target: T2, EHF (Homo sapiens, UniProt Q9NZC4 1-300)
T2 sequence: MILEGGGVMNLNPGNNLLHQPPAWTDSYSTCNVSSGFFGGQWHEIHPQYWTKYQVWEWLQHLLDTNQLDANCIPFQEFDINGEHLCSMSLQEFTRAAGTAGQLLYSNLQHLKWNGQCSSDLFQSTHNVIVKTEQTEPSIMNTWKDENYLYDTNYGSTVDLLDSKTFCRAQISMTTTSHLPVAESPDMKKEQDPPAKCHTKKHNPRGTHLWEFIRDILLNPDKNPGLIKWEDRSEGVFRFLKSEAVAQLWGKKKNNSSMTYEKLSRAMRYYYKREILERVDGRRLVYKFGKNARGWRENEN
Procedure, shortened: as §1

[4] = target: SPIB (Homo sapiens, UniProt Q01892 1-262)
Chain of SPIB (Q01892 whole entry): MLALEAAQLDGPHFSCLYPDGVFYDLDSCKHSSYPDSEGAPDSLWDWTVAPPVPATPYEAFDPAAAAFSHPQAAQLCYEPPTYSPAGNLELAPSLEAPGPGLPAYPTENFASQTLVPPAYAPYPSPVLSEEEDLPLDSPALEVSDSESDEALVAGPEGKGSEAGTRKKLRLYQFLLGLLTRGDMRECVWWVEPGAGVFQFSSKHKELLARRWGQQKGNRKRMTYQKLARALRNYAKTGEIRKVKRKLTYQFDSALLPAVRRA
Procedure, shortened: as §1

[5] = target: T3, SPIC (Homo sapiens, UniProt Q8N5J4 1-248)
T3 sequence: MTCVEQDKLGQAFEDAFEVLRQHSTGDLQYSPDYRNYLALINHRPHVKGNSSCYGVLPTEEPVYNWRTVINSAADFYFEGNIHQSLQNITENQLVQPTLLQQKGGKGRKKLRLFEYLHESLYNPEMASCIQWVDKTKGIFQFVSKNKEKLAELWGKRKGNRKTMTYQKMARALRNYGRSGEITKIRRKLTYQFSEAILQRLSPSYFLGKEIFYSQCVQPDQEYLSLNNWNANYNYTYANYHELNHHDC
Procedure, shortened: as §1

[6] = target: ELF4 (Homo sapiens, UniProt Q99607 1-663)
Chain of ELF4 (Q99607 whole entry): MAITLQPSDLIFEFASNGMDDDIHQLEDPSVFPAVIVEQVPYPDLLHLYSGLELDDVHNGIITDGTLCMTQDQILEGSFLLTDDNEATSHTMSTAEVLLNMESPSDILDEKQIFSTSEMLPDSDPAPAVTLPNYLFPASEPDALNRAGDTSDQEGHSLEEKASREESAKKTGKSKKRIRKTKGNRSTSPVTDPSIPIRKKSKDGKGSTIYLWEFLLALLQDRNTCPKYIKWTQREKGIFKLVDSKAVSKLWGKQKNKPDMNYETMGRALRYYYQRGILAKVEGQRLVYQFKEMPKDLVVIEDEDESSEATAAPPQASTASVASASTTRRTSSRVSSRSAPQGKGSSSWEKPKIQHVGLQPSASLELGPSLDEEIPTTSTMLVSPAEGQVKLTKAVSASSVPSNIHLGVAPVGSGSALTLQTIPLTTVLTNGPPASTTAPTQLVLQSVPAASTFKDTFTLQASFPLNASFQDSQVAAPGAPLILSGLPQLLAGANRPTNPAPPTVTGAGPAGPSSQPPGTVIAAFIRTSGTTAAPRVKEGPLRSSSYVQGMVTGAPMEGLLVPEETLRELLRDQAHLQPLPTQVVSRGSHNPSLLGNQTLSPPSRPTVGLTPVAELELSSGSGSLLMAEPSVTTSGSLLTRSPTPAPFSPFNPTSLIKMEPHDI
Procedure, shortened: as §1

[7] = target: T4, ELK4 (Homo sapiens, UniProt P28324-2 1-405)
T4 sequence: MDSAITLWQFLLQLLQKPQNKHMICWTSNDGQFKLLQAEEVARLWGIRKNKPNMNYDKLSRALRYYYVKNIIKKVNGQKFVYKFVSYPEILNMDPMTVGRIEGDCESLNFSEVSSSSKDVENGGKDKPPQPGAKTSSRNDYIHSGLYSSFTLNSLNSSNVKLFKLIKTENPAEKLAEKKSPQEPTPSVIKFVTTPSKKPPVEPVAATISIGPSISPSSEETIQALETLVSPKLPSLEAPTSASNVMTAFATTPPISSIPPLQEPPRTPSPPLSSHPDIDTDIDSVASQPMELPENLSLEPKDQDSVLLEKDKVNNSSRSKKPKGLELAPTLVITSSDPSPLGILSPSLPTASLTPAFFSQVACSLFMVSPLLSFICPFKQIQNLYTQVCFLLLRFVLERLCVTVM
Procedure, shortened: as §1

[8] = target: T5, ETV2 (Homo sapiens, UniProt O00321 1-342)
T5 sequence: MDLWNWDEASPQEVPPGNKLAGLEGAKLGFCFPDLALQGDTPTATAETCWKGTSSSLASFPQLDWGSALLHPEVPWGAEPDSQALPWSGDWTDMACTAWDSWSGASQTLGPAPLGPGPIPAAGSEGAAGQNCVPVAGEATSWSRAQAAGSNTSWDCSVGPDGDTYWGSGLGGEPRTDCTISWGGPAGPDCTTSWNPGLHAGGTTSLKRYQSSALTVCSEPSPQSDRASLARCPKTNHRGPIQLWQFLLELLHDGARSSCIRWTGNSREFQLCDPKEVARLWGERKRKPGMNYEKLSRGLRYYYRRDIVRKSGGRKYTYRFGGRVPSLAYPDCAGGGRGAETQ
Procedure, shortened: as §1

[9] = target: T6, ERF (Homo sapiens, UniProt P50548 1-548)
T6 sequence: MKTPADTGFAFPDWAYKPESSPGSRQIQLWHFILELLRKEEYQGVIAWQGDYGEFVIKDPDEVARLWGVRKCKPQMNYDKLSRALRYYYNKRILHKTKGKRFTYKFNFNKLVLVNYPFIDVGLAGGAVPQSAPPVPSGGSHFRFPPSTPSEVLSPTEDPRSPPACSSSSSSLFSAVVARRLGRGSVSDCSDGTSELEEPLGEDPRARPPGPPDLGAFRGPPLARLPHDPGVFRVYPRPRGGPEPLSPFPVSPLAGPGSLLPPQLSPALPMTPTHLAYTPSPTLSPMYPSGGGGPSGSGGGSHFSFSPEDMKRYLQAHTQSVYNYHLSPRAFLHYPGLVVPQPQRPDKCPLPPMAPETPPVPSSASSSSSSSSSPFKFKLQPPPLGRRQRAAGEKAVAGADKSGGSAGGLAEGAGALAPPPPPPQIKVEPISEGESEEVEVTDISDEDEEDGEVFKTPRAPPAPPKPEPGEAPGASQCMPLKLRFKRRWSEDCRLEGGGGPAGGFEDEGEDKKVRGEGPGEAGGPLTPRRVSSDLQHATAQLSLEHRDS
Procedure, shortened: as §1

[10] = target: T7, ETV7 (Homo sapiens, UniProt Q9Y603 1-341)
T7 sequence: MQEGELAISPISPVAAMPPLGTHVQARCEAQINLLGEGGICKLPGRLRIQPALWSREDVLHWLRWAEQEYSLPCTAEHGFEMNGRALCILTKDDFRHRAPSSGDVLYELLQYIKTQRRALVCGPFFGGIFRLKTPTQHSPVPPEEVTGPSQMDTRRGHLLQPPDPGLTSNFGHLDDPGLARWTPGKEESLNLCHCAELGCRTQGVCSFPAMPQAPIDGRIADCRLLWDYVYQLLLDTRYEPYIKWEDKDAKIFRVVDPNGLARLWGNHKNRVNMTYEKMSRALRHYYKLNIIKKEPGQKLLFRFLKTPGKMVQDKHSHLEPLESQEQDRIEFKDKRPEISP
Procedure, shortened: as §1

[11] = target: ETV6 (Homo sapiens, UniProt P41212 1-452)
Chain of ETV6 (P41212 whole entry): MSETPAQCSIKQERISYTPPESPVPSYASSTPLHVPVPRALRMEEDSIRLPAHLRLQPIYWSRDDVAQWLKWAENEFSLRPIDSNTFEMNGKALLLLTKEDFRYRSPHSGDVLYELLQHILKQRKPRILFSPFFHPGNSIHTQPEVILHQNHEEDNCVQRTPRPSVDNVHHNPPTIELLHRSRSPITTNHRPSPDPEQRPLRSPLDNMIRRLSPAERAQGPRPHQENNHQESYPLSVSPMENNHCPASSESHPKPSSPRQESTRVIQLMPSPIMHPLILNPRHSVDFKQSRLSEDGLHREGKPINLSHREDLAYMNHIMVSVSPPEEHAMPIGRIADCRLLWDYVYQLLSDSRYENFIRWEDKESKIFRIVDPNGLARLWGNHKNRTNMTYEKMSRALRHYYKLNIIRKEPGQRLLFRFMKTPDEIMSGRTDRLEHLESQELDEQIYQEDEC
Procedure, shortened: as §1

[12] = target: T8, ELK1 (Homo sapiens, UniProt P19419 1-428)
T8 sequence: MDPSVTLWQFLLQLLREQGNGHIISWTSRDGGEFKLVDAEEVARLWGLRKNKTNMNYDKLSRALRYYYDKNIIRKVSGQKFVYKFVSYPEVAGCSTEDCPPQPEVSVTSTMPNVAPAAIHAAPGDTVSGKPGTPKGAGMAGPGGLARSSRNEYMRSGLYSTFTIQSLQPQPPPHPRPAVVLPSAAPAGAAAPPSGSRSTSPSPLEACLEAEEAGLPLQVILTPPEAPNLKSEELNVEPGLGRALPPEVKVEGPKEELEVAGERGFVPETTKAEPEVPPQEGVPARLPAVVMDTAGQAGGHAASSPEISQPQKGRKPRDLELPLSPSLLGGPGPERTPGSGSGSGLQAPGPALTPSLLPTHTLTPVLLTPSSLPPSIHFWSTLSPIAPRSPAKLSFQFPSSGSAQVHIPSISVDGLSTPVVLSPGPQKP
Procedure, shortened: as §1

[13] = target: T9, GABPA (Homo sapiens, UniProt Q06546 1-454)
T9 sequence: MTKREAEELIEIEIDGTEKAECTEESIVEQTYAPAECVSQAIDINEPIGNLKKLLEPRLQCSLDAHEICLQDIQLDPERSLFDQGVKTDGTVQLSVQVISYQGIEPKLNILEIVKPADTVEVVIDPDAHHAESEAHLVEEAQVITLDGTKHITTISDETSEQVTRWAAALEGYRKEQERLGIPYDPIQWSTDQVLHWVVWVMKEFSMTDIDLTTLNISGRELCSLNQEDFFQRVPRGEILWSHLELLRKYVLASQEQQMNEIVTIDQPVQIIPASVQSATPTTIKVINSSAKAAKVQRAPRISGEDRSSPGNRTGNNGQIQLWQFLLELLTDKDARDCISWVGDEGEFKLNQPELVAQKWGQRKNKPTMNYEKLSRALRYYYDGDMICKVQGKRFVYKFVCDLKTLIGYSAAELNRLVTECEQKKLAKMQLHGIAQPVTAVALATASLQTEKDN
Procedure, shortened: as §1

[14] = target: T10, ERG (Homo sapiens, UniProt P11308 1-479)
T10 sequence: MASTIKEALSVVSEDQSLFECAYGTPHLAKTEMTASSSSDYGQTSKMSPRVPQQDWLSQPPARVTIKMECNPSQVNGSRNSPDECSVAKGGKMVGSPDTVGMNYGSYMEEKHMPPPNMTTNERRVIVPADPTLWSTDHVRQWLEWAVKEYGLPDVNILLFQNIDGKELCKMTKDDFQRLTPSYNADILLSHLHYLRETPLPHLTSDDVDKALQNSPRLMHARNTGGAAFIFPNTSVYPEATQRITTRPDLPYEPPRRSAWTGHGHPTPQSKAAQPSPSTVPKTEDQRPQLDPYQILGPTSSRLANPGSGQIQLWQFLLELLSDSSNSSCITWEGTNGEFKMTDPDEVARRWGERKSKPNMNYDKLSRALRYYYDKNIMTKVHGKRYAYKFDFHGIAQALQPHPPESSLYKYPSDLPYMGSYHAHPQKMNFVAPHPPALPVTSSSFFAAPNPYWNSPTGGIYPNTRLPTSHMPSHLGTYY
Procedure, shortened: as §1

[15] = target: ETV1 (Homo sapiens, UniProt P50549 1-477)
Chain of ETV1 (P50549 whole entry): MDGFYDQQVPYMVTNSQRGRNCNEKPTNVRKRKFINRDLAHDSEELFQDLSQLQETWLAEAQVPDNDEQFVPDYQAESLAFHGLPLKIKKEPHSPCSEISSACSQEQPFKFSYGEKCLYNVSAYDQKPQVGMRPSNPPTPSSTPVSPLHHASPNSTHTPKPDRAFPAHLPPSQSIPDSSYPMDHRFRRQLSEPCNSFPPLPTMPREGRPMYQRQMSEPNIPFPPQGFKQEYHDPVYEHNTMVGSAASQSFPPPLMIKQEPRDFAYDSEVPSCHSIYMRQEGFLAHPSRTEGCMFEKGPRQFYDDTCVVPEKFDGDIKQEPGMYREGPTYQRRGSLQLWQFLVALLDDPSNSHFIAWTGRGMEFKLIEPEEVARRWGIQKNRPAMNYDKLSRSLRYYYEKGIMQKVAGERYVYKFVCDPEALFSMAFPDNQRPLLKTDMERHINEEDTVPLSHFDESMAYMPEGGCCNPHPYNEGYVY
Procedure, shortened: as §1

[16] = target: T11, ETV3L (Homo sapiens, UniProt Q6ZN32 1-361)
T11 sequence: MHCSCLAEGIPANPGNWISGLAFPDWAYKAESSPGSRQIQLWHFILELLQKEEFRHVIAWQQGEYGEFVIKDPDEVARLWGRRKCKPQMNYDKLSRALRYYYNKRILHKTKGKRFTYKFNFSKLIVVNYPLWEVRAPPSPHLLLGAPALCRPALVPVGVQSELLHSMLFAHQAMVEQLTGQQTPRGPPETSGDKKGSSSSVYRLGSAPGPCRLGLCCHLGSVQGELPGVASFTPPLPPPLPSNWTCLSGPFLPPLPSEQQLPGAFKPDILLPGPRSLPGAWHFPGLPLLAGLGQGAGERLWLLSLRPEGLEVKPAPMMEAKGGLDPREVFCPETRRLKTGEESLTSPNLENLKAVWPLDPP
Procedure, shortened: as §1

[17] = target: T12, ETV3 (Homo sapiens, UniProt P41162-2 1-143)
T12 sequence: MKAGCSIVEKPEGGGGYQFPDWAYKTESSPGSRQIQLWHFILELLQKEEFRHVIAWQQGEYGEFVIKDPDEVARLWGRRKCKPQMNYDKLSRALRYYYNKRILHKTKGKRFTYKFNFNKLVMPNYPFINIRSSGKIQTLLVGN
Procedure, shortened: as §1

Row | Sequence | binding signal [1] | binding signal [2] | binding signal [3] | binding signal [4] | binding signal [5] | binding signal [6] | binding signal [7] | binding signal [8] | binding signal [9] | binding signal [10] | binding signal [11] | binding signal [12] | binding signal [13] | binding signal [14] | binding signal [15] | binding signal [16] | binding signal [17]
1 | TAGTTG | 1.04 fold enrichment (6-mer frequency, TF over GST control) | 1.01 fold enrichment (6-mer frequency, TF over GST control) | 1.01 fold enrichment (6-mer frequency, TF over GST control) | 1.02 fold enrichment (6-mer frequency, TF over GST control) | 1 fold enrichment (6-mer frequency, TF over GST control) | 1.01 fold enrichment (6-mer frequency, TF over GST control) | 1.18 fold enrichment (6-mer frequency, TF over GST control) | 1.01 fold enrichment (6-mer frequency, TF over GST control) | 1.07 fold enrichment (6-mer frequency, TF over GST control) | 1.02 fold enrichment (6-mer frequency, TF over GST control) | 1.01 fold enrichment (6-mer frequency, TF over GST control) | – | – | – | – | – | –
2 | AGAACA | 1.06 fold enrichment (6-mer frequency, TF over GST control) | 1.07 fold enrichment (6-mer frequency, TF over GST control) | 1.02 fold enrichment (6-mer frequency, TF over GST control) | – | – | 1.06 fold enrichment (6-mer frequency, TF over GST control) | 1.02 fold enrichment (6-mer frequency, TF over GST control) | 1.03 fold enrichment (6-mer frequency, TF over GST control) | 1.07 fold enrichment (6-mer frequency, TF over GST control) | 1.07 fold enrichment (6-mer frequency, TF over GST control) | 1.08 fold enrichment (6-mer frequency, TF over GST control) | 1.06 fold enrichment (6-mer frequency, TF over GST control) | 1.11 fold enrichment (6-mer frequency, TF over GST control) | 1.01 fold enrichment (6-mer frequency, TF over GST control) | 1.02 fold enrichment (6-mer frequency, TF over GST control) | 1.01 fold enrichment (6-mer frequency, TF over GST control) | 1.07 fold enrichment (6-mer frequency, TF over GST control)
